The panel holds about 83,000 compounds, 20% with a hit somewhere; the sample as a whole holds those more often.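 Assay: single dose, 48 h. Readout: percent growth (0 = no net growth; negative = cell death). Active: <10.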 The source made the active and inactive calls.
What follows are molecules tested on HL-60(TB) leukemia (assay: NCI-60 one-dose screen, 48 h (100 = growth as untreated, 0 = no growth, -100 = all killed)). Settings: 10 µM unless noted.

SMILES	growth
COc1ccc2c(c1)O/C(=C\c1cccc(OCC(=O)Nc3nc4ccccc4s3)c1)C2=O	40.7% (inactive)
CCC(=O)N1C/C(=C/c2ccc(Br)cc2)C(=O)/C(=C/c2ccc(Br)cc2)C1	-26.2% (active)
N#CC1=C(N)Oc2ccc3ccccc3c2C1c1ccccc1Cl (stereo not given)	0.765% (active)
CCOC(=O)n1cc(-c2nonc2-c2cn(C(=O)OCC)c3ccc(Br)cc23)c2ccccc21	93.9% (inactive)
COc1cc2cc(Oc3ccc(NC(=O)Nc4ccc(F)c(C(F)(F)F)c4)cc3)c(C)nc2cc1OCCN1CCCCC1	-24.5% (active)
CCN(CC)c1ccc2cc(NC(=O)OCCNC(=O)CCNC(=O)[C@H](CC(C)C)NC(=O)C(C)(C)NC(=O)C(C)(C)NC(=O)[C@H](CC(C)C)NC(=O)CCNC(=O)C(C)(C)NC(=O)[C@H](CC(C)C)NC(=O)CCNC(=O)[C@@](C)(CC)NC(=O)[C@H](C)NC(=O)CCNC(=O)C(C)(C)NC(=O)[C@H](C)NC(=O)[C@@H]3CCCN3C(=O)[C@@](C)(CC)NC(=O)[C@H](Cc3ccccc3)NC(=O)C3CCCN3C(=O)C(C)(C)NC(=O)C3CCCN3C(=O)C(C)(C)NC(C)=O)c(=O)oc2c1 (stereo not given in full)	-67.7% (active)
CCOC(=O)CC1C(CNC(=O)NC)OC(n2cnc3c(NC(=O)Nc4ccccc4)ncnc32)C1O[Si](C)(C)C(C)(C)C (stereo not given)	44.5% (inactive)
C=CCC(OC(C)=O)c1ccc(C(C)C)cc1 (stereo not given)	83.1% (inactive)
COc1cc(NCCCN)c2ncccc2c1	68% (inactive)
COc1cc(-c2nc3ccccc3o2)cc(CN2CCN(c3ccccc3)CC2)c1O	71.3% (inactive)

Source: PubChem BioAssay (NCI)
